Results: PubChem BioAssay AID1851 (National Center for Advancing Translational Sciences (NCATS), 2009)
The whole screen tested about 16,000 compounds, of which about 5,700 (36%) were called active. About 24% were inconclusive and are not listed. The call rests on the fitted dose curve; in most records, active means well fitted curve in the direction sought with a large enough effect; inconclusive means small, poorly fitted or top-dose-only effect, or effect the other way; inactive means no such curve, though single readings can be large or run the other way. This is one part of the list.

What follows are compounds tested against Cytochrome P450 1A2 (Homo sapiens) (UniProt P05177) (assay: Cytochrome panel assay with activity outcomes). Details: recombinant CYP, pro-luciferin dealkylation, luminescence, p450-cyp1a2; series mostly up to 57.1 µM; activity, negative = inhibition: at the top concentration.
On the % scale 0 is the no-effect control and ±100 the full control effect.

Chain of Cytochrome P450 1A2 (Homo sapiens) (P05177 whole entry, looked up): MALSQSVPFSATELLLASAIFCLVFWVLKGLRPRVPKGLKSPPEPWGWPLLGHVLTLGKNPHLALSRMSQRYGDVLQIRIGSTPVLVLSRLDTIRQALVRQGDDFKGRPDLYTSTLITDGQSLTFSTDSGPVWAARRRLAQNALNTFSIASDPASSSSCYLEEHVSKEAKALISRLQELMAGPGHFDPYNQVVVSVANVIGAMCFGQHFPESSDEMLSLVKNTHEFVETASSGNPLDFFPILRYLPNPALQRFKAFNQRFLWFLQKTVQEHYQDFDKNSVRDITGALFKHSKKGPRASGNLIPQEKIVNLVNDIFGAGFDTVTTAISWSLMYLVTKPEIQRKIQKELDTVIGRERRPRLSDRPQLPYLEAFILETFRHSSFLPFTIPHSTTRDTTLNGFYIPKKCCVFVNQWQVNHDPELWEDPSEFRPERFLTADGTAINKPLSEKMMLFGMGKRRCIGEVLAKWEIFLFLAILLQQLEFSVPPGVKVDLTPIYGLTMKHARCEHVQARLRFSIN

Compound | AC50 | activity, negative = inhibition
CC(=O)Nc1c(S(=O)(=O)c2ccccc2)c2nc3ccccc3nc2n1Cc1ccccc1 | – | -16% (inactive)
COC(=O)N1CCC2(CCN(C(=O)Nc3cccc(F)c3)CC2)CC1 | 12600 nM (active) | –
Cn1c(/C(C#N)=C(\O)c2ccc(S(=O)(=O)N3CCCCC3)cc2)nc2ccccc21 | – | -8.63% (inactive)
COc1ccc(Oc2ncc3nc(CCc4ccccc4)c(=O)n(C4CC4)c3n2)cc1 | 12600 nM (active) | –
COc1cccc(Cn2c(=O)c(-c3ccccc3)nc3cnc(N4CCN(C)CC4)nc32)c1 | – | -20.3% (inactive)
CS(=O)(=O)c1ccccc1COC(=O)Nc1ccc(Cl)cc1 | 17800 nM (active) | –
Cc1ccc(Cl)cc1-n1c(=O)cc(N2CC(C)OC(C)C2)[nH]c1=O (stereo not drawn) | – | -1.42% (inactive)
COc1ccc(Oc2ncc3nc(-c4cn(C)c5ccccc45)c(=O)n(C4CC4)c3n2)cc1 | 12600 nM (active) | –
Clc1ccccc1-c1nccc(-n2ccnc2)n1 | 158 nM (active) | –
O=C(Nc1ccccc1)c1cc([N+](=O)[O-])ccc1Cl | 631 nM (active) | –
c1cncc(-c2nccc(NCc3cccs3)n2)c1 | 200 nM (active) | –
CCOc1ccc(NC(=O)CN2CCN(S(=O)(=O)c3ccc(Cl)cc3)CC2)cc1 | 25100 nM (active) | –
Cc1ccc(S(=O)(=O)CCc2nnc(NC(=O)COc3cccc(C)c3)s2)cc1 | – | 7.38% (inactive)
N#CC(C#N)=CNCCN1CCN(C=C(C#N)C#N)CC1 | – | -15.4% [at 2.29 µM] (inactive)
O=C(CSc1ccc(Cl)cc1)Nc1ccc(N2CCN(C(=O)c3ccc(Cl)cc3)CC2)cc1 | – | -13.4% (inactive)
CC(=O)[C@H]([C@@H](c1ccccc1)N1CCOCC1)N1CCOCC1 | – | 2.19% [at 11.4 µM] (inactive)
COC(=O)[C@H]1C[C@@H]1[C@H](NC(=O)OCc1ccccc1)c1ccccc1 | 126 nM (active) | –
CCOC(=O)c1ccc(-c2ccc(CO)o2)cc1 | 2510 nM (active) | –
Cc1noc(C)c1C(=O)N1CCC2(CC1)CN(c1ncccn1)C2 | – | 13.8% (inactive)
COC(=O)CSc1ncc(OC)c(OC)n1 | – | -22% (inactive)
O=c1c(-c2nnc(SCc3ccc(Cl)c(Cl)c3)o2)cccn1Cc1ccccc1 | – | -26.4% (inactive)
COc1ccc2c(=O)cc(-c3ccncc3)oc2c1OC | 1580 nM (active) | –
C/C(CCC(=O)OC[C@@H]1O[C@H](C#Cc2ccccc2)C=C[C@@H]1Oc1ccc(C)cc1)=N/O[C@@H](C)CN1CCCCc2nc(C)c(C)cc21 | – | -3.03% [at 11.4 µM] (inactive)
O=C(Nc1cccc2[nH]ncc12)c1ccc(F)cc1 | 7080 nM (active) | –
CCn1c(CCNC(=O)c2ccc(Cl)cc2Cl)n[nH]c1=S | – | 2.13% (inactive)
Cc1cccc(N2CCN(CC(=O)Nc3ccc(-n4cnnn4)cc3)CC2)c1C | – | 1.94% (inactive)

Compound | AC50 | activity, negative = inhibition
Cc1cc(/C=N/n2cnnc2)c(C)n1-c1ccc(OCc2ccccc2F)cc1 | 12600 nM (active) | –
COCC(=O)N1CCC2(CC1)CCN(C(=O)Nc1cccc(F)c1)CC2 | – | 1.84% (inactive)
CC(C)(C)c1onc(OCP(=O)(O)O)c1C[C@@H](N)C(=O)O | – | -17.2% (inactive)
CCOC(=O)CCN1C(=O)[C@H]2[C@H]3[C@H](O)[C@H](O)C/C(=N/OCC(C)C)[C@@H]3CC[C@@H]2C1=O | – | -8.45% [at 11.4 µM] (inactive)
c1ccc(CCc2nc(-c3ccccc3)no2)cc1 | 2820 nM (active) | –
C=CCSc1nc2c(sc3nc(C)cc(C)c32)c(=O)[nH]1 | 1120 nM (active) | –
Cc1c2c(nc3ccccc13)-c1cccc(=O)n1C2 | 100 nM (active) | –
c1ccc2c(CC3NCCN3)cccc2c1 | – | -7.37% [at 11.4 µM] (inactive)
Cc1cnc(CNc2ncncc2-c2ccccc2C(F)(F)F)cn1 | – | -14.1% (inactive)
c1csc(CNc2ccnc(-c3ccoc3)n2)c1 | 1000 nM (active) | –
CCOCC(=O)Nc1cc(-c2cn3cccnc3n2)ccc1C | 50.1 nM (active) | –
O=C(Nc1ccccc1)c1ccccc1CC[N+](=O)[O-] | 15800 nM (active) | –
CN(C)CCCNc1ncnc2nc[nH]c12 | – | -16.6% [at 11.4 µM] (inactive)
FC(F)(F)c1cnc(N2CCC(=NOCc3ccc(Cl)cc3)CC2)c(Cl)c1 | – | -7.97% (inactive)
c1ccc(CNc2ccnc(-c3ccoc3)n2)cc1 | 2510 nM (active) | –
CCOc1cc(C)c(S(=O)(=O)Nc2ccc3cn[nH]c3c2)cc1C | 178 nM (active) | –
COc1ccc(CN2CN=C(Nc3nc4ccccc4s3)NC2)cc1 | 12600 nM (active) | –
Cc1cc(C)c(C#N)c(SCS(=O)c2ccc(C(C)(C)C)cc2)n1 (stereo not drawn) | 20000 nM (active) | –
COCC(=O)N/N=C/c1ccc(Sc2nc3ccccc3s2)o1 | 15800 nM (active) | –
Cc1noc(C)c1C(=O)N1CCC2(CCN(Cc3cc(C(F)(F)F)cc(C(F)(F)F)c3)CC2)CC1 | – | -21.2% (inactive)
O=C(/C=C/c1ccco1)NC(=S)Nc1ccc(N2CCOCC2)c(Cl)c1 | – | -5.19% (inactive)
COc1ncc2nc(-c3cn(C)c4ccccc34)c(=O)n(C)c2n1 | 1000 nM (active) | –
CC(=O)N=c1sccn1CC(=O)c1ccc([N+](=O)[O-])cc1 | 22400 nM (active) | –
Cc1ccc(C(=O)C(OC(=O)CNS(=O)(=O)c2ccccc2)c2ccccc2)cc1 (stereo not drawn) | – | -20.7% (inactive)
Cc1c(Cl)cnc(NC(=O)COC(=O)CCS(=O)(=O)c2ccccc2)c1Cl | 11200 nM (active) | –
Cc1noc(C)c1C(=O)N1CCC2(CCN(Cc3nccs3)CC2)CC1 | 12600 nM (active) | –

Compound | AC50 | activity, negative = inhibition
CC(C)c1cc(C(F)(F)F)nc(NNc2nc(C(C)C)cc(C(F)(F)F)n2)n1 | – | -41.5% [at 11.4 µM] (inactive)
Cc1onc(-c2c(Cl)cccc2Cl)c1C(=O)N1CCc2ccccc2C1 | – | -17.5% (inactive)
CCOC(=O)C1=C(c2ccccc2)N=c2s/c(=C\c3ccc(O)cc3)c(=O)n2C1c1cccs1 (stereo not drawn) | – | -9.66% (inactive)
O=C(Cc1ccccc1)NC(=S)Nc1cc(C(F)(F)F)ccc1Cl | 2000 nM (active) | –
Cc1cc(C)cc(C(=O)N(NC(=O)Nc2ccc(Cl)cc2)C(C)(C)C)c1 | – | -5.9% (inactive)
CN(C)c1ccc(-c2cc(N(C)Cc3ccco3)ncn2)cc1 | 316 nM (active) | –
Cc1cc(NC(=O)COC(=O)c2ccc(NS(=O)(=O)c3ccc(C)c(C)c3)cc2)no1 | – | -13% (inactive)
O=c1oc2ccccc2cc1-c1csc(NN=C2CCCCC2)n1 | 891 nM (active) | –
O=C(NCCc1ccccc1)C(=O)NCC1(c2ccccc2)CCCC1 | – | 6.35% (inactive)
CN1CCN(c2ncc3nc(-c4cn(C)c5ccccc45)c(=O)n(CCc4ccccc4)c3n2)CC1 | – | -19.4% (inactive)
O=C(CSc1nnc(-c2ccc(Cl)cc2Cl)n1C1CCCCC1)NC1CCS(=O)(=O)C1 (stereo not drawn) | – | 0.975% (inactive)
Cc1cc(C)nc(NS(=O)(=O)c2ccc(N)cc2)n1 | – | -4.94% [at 25.6 µM] (inactive)
c1ccc(CNc2ncncc2-c2ccc3c(c2)OCO3)cc1 | 126 nM (active) | –
CCNc1ncc2nc(C)c(=O)n(Cc3ccc(F)cc3)c2n1 | 1580 nM (active) | –
Cc1cc(C)n(-c2nc(NCC(C)O)c3c4c(sc3n2)COC(C)(C)C4)n1 (stereo not drawn) | 8910 nM (active) | –
COc1ccccc1C1=NOC(COC(=O)c2ccc3ccccc3n2)C1 (stereo not drawn) | 14100 nM (active) | –
CC1(C)CCC=[N+]1[O-] | – | -0.975% (inactive)
Cc1ccccc1CSc1nnc(-c2cccs2)n1Cc1ccco1 | 4470 nM (active) | –
O=C(c1cnccn1)N1CCC[C@@]2(CCN(Cc3cc(C(F)(F)F)cc(C(F)(F)F)c3)C2)C1 | – | -0.958% (inactive)
O=C1CCCC=C1[C@@H](O)CCOC(c1ccccc1)(c1ccccc1)c1ccccc1 | – | -6.79% [at 11.4 µM] (inactive)
COc1cc(C(=O)Nc2nc3ccc4nc(C)sc4c3s2)cc(OC)c1OC | – | -2.02% (inactive)
Cn1cccc1C(=O)C(=O)Nc1cccc(Cl)c1Cl | 17800 nM (active) | –
COCCn1c(=O)c(-c2cccs2)nc2cncnc21 | 3160 nM (active) | –
NC(=O)c1ncn([C@@H]2O[C@@H](CO)[C@@H](O)[C@H]2O)c1O | – | -1.3% (inactive)
CCCCCc1nc2c(=O)[nH]c3ccccc3c2o1 | 398 nM (active) | –
O=C(O)c1ccccc1-c1ccccc1C(=O)Nc1ccc2c(c1)Cc1ccccc1-2 | – | -7.14% [at 2.29 µM] (inactive)

Compound | AC50 | activity, negative = inhibition
COc1cccc(Nc2ncc3nc(C)c(=O)n(Cc4cccs4)c3n2)c1 | 2510 nM (active) | –
O=C(/C=C/c1ccc(Cl)cc1)NCCSc1ccccc1 | 1580 nM (active) | –
COc1ccc(-n2c(=O)c(-c3cn(C)c4ccccc34)nc3cnc(OC)nc32)cc1 | – | -22% (inactive)
CN(C)Cc1ccccc1-c1nc(N(C)C)c2ccccc2n1 | 1260 nM (active) | –
CC1(C)CC(=O)C(C(C#Cc2ccccc2)C2=C(O)CC(C)(C)CC2=O)=C(O)C1 | – | -28.5% (inactive)
COc1ccccc1N1CCN(CCN(C(=O)C2CCCCC2)c2ccccn2)CC1 | – | -4.46% (inactive)
O=C(NCc1ccccc1Cl)c1ccc2c(=O)n(CCCN3CCCC3=O)c(=S)[nH]c2c1 | – | -29.8% (inactive)
CCOC(=O)c1c(C)[nH]c(C(=O)OCC(=O)NC2CCS(=O)(=O)C2)c1C (stereo not drawn) | 12600 nM (active) | –
N#CCCn1cc(/C=N/O)c(-c2ccc(Cl)cc2)n1 | 891 nM (active) | –
CCOc1ccc(OCC)c(-c2c(=O)n(OCc3ccccc3C(=O)OC)c3ccccc3[n+]2[O-])c1 | – | -26% (inactive)
Cc1ccc(-n2c(C)cc(/C=C(\C#N)C(=O)NCC3CCCO3)c2C)cc1 (stereo not drawn) | – | -16.2% (inactive)
Cc1ccc(NC(=O)c2sc3ccccc3c2Cl)nc1 | 2510 nM (active) | –
O=c1c(-c2ccc(F)cc2)nc2cnc(N3CCNCC3)nc2n1C1CC1 | 2510 nM (active) | –
N#Cc1nc(-c2ccc(OCc3ccccc3)cc2)oc1NCCN1CCOCC1 | – | -24.4% (inactive)
O=C(O)c1cccnc1 | – | -3.39% [at 25.6 µM] (inactive)
Cc1ccc(C(=O)c2cn[nH]c2-c2cc(Cl)ccc2O)cc1 | 14100 nM (active) | –
Cn1cc(-c2nc3cncnc3n(-c3ccccc3)c2=O)c2ccccc21 | 1580 nM (active) | –
Cc1ccc(C2/C(=C(/O)c3ccccc3)C(=O)C(=O)N2CCN2CCOCC2)o1 (stereo not drawn) | – | -25.3% (inactive)
Cc1ccc2c(c1)nnn2C1CCN(S(=O)(=O)c2ccc(C(=O)N3C(C)CCCC3C)cc2)CC1 (stereo not drawn) | – | -30.6% (inactive)
Cc1nc(NC(=O)c2ccccc2)sc1-c1csc(Nc2cccc(F)c2)n1 | 11200 nM (active) | –
COCCCNC(=O)c1c(NC(=O)c2cccs2)sc2c1CCCC2 | 251 nM (active) | –
C#CCn1c(=O)c2c(ncn2C)n(C)c1=O | – | -16.2% (inactive)
O=C(Nc1ccc(Cl)c(Cl)c1)N1CCC(N2CCCCC2)CC1 | – | -19.8% (inactive)
COC(=O)[C@@H]1CC[C@H](C)[C@@H](c2ccc(C)cc2)N1C(=O)c1ccc(/C=N\OC[C@@H](O)[C@H]2O[C@H]3OC(C)(C)O[C@H]3[C@@H]2O)cc1 | – | -5.97% [at 11.4 µM] (inactive)
CCOC(=O)c1[nH]c(C)c(C)c1C | 501 nM (active) | –
